In PubChem BioAssay (NCATS):
Results filed as inconclusive are left out. Activity calls are given as the source filed them. Calls follow the shape of the dose curve; as a rule, active = well fitted curve in the direction sought with a large enough effect; inconclusive = small, poorly fitted or top-dose-only effect, or another doubt; inactive = no such curve, though single readings can be large; an effect the other way counts as inactive or inconclusive.

Key:
[1] = Cell Viability - LYMP2-004 (AID 966); also: nearly all actives have a fitted effect of over 65% in size
Method in brief: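 Human lymphoblastoid cells (2500/well) in complete medium were treated with compounds for 24 hr at 37 C, then intracellular ATP was measured by CellTiter-Glo luminescence. AC50 values came from Hill-equation fits of concentration-response data.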

[2] = Cell Viability - LYMP2-009 (AID 968); also: series mostly up to about 92 µM; nearly all actives have a fitted effect of over 55% in size
[3] = Cell Viability - LYMP2-011 (AID 969); also: nearly all actives have a fitted effect of over 60% in size
Method in brief: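 Human lymphoblastoid cells (2500/well) were plated in complete medium, preincubated 5 hr at 37 C, then exposed to compounds for 24 hr at 37 C. Intracellular ATP was read by CellTiter-Glo luminescence, and AC50 came from Hill-equation concentration-response fits.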

[4] = Cell Viability - LYMP2-013 (AID 970); also: series mostly up to about 92 µM; nearly all actives have a fitted effect of over 55% in size
Method in brief: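 Human lymphoblastoid cells, 2500/well, were preincubated 5 hr at 37 C, then treated with compounds for 24 hr at 37 C in complete medium. Intracellular ATP was read by CellTiter-Glo luminescence; AC50 from Hill-equation fits of concentration-response data.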

[5] = Cell Viability - LYMP2-015 (AID 971); also: nearly all actives have a fitted effect of over 55% in size
Method in brief: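 Human lymphoblastoid cells (2500/well) in complete medium were preincubated 5 hr at 37 C, then compound-treated 24 hr at 37 C. Intracellular ATP was read by CellTiter-Glo luminescence after 30 min at room temperature; AC50 came from Hill-equation concentration-response fits.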

[6] = Cell Viability - LYMP2-017 (AID 972); also: series mostly up to about 92 µM; nearly all actives have a fitted effect of over 55% in size
Method in brief: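 Human lymphoblastoid cells (2500/well) were seeded in complete medium, held 5 hr at 37 C, then exposed to compounds for 24 hr at 37 C. Intracellular ATP was read by CellTiter-Glo luminescence after 30 min at room temperature, with AC50 values from Hill-equation fits.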

[7] = Cell Viability - LYMP2-019 (AID 973); also: nearly all actives have a fitted effect of over 55% in size
Method in brief: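 Human lymphoblastoid cells were seeded at 2500 cells/well, preincubated 5 hr at 37 C, then exposed to compounds for 24 hr at 37 C in complete medium. Intracellular ATP was measured by CellTiter-Glo luminescence; AC50 from Hill fits.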

[8] = Cell Viability - LYMP2-021 (AID 974)
Method in brief: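 Human lymphoblastoid cells (2500/well) were preincubated 5 hr at 37 C, then exposed to compounds for 24 hr at 37 C in complete medium. Intracellular ATP was read by CellTiter-Glo luminescence; AC50 came from Hill-equation fits of concentration-response data.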

[9] = Cell Viability - LYMP2-023 (AID 975)
Method in brief: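 Human lymphoblastoid cells (2500/well) were preincubated 5 hr at 37 C, then exposed to compounds for 24 hr at 37 C in complete medium. Cellular ATP was read by CellTiter-Glo luminescence, and AC50 came from Hill-equation fits.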

[10] = Cell Viability - LYMP2-025 (AID 976); also: series mostly up to about 92 µM
Method in brief: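 Human lymphoblastoid LYMP2-025 cells (2500/well) were pre-incubated 5 hr at 37 C, then treated with compounds for 24 hr at 37 C in complete medium. Viability was read as intracellular ATP by CellTiter-Glo luminescence; AC50 from Hill fits.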

[11] = Cell Viability - LYMP2-002 (AID 977); also: series mostly up to about 92 µM
Method in brief: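 Human lymphoblastoid LYMP2-002 cells, 2500 per well, exposed to compounds for 24 h at 37 C in complete medium; viability read as intracellular ATP by CellTiter-Glo luminescence, AC50 from Hill fits.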

[12] = Cell Viability - LYMP2-006 (AID 978); also: series mostly up to about 92 µM; nearly all actives have a fitted effect of over 60% in size
Method in brief: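 Human lymphoblastoid cells, 2500 per well, were preincubated 5 hr at 37 C, then exposed to compounds for 24 hr at 37 C in complete medium. Viability was read as intracellular ATP by CellTiter-Glo luminescence; AC50 from Hill-equation fits of qHTS concentration-response data.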

[13] = Cell Viability - LYMP2-007 (AID 979);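 also: cells exposed to compound for 24 h before reading; nearly all actives have a fitted effect of over 60% in size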
Method in brief: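 Human lymphoblastoid cells (2500/well) were plated in complete medium, incubated 5 hr at 37 C, then exposed to compounds for 24 hr at 37 C. Intracellular ATP was read by CellTiter-Glo luminescence after 30 min at room temperature; AC50 from Hill fits.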

[14] = Cell Viability - LYMP2-008 (AID 980); also: nearly all actives have a fitted effect of over 60% in size
Method in brief: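 Human lymphoblastoid cells (2500/well) were plated, held 5 hr at 37 C, then exposed to compounds for 24 hr at 37 C in complete medium. Intracellular ATP was read by CellTiter-Glo luminescence; AC50 from Hill-fitted concentration-response.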

[15] = Cell Viability - LYMP2-010 (AID 981); also: nearly all actives have a fitted effect of over 55% in size
Method in brief: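 Human lymphoblastoid LYMP2-010 cells (2500/well) were preincubated 5 hr at 37 C, then exposed to compounds for 24 hr at 37 C in complete medium. Intracellular ATP was measured by CellTiter-Glo luminescence after 30 min at room temperature; AC50 from Hill-fitted concentration-response.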

[16] = Cell Viability - LYMP2-016 (AID 984); also: nearly all actives have a fitted effect of over 55% in size
Method in brief: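 Human lymphoblastoid cells (LYMP2-016), 2500/well in complete medium, preincubated 5 hr at 37 C, then compound-treated 24 hr at 37 C. Intracellular ATP read by CellTiter-Glo luminescence after 30 min at room temperature; AC50 from Hill-equation concentration-response fits.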

[17] = Cell Viability - LYMP2-018 (AID 985);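 also: compound exposure lasted 24 hr at 37 °C; nearly all actives have a fitted effect of over 50% in size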
Method in brief: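 Human lymphoblastoid cells (2500/well) were pre-incubated 5 hr at 37 C, then exposed to compounds for 24 hr at 37 C in complete medium. Viability was read as intracellular ATP by CellTiter-Glo luminescence; AC50 values came from Hill-equation fits.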

[18] = Cell Viability - LYMP2-005 (AID 967); also: series mostly up to about 92 µM
Method in brief: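 CellTiter-Glo luminescence (cellular ATP) read-out; LYMP2-005 lymphoblastoid cells, 2500/well, 5 h pre-incubation, then 24 h compound exposure at 37 C in complete medium. Tetraoctylammonium bromide positive control; AC50 by standard Hill fit.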

[19] = Cell Viability - LYMP2-012 (AID 982)
[20] = Cell Viability - LYMP2-014 (AID 983); also: series mostly up to about 92 µM; nearly all actives have a fitted effect of over 50% in size
Method in brief: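 Human lymphoblastoid cells (2500/well) were pre-incubated 5 hr at 37 C, then exposed to compounds in complete medium for 24 hr at 37 C. Intracellular ATP was read by CellTiter-Glo luminescence after 30 min at room temperature; AC50 from Hill fits.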

Measured: outcome

C=Cc1ccccc1
not listed: [18] | [19] | [20]
inactive: all other assays above

CCCCCCCCCC(=O)O
inactive: all assays above

COC(C)=O
inactive: all assays above

O=C(O)CC(O)(CC(=O)O)C(=O)O
not listed: [4] | [5] | [7] | [8] | [13] | [14] | [15]
inactive: all other assays above

CN(C)Cc1ccccc1
inactive: all assays above
